Our source for the Potency and viability change, negative = cytotoxic values is PubChem BioAssay (Tox21).

Results filed as inconclusive are left out. A call without a number means that no potency is given here. Calls of active or inactive are those of the source. The call rests on the fitted dose curve.

A short description of this test: qHTS assay to identify small molecule agonists of the AP-1 signaling pathway - cell viability counter screen (AID 1159525). Further: nearly all actives have a fitted effect of over 55% in size. Particulars: ME-180 (cervical carcinoma) AP-1-bla cells viability, ATP luminescence, 5 h; series mostly up to 76.8 µM. The source says:
National Center for Advancing Translational Sciences [NCATS]
NIH Chemical Genomics Center [NCGC]
U.S. Environmental Protection Agency [EPA]
National Institutes of Environmental Health Sciences [NIEHS]
National Toxicology Program [NTP]
U.S. Food and Drug Administration [FDA]
Activator protein-1 (AP-1), a transcription factor, plays an important role in tumor genesis by regulating genes involved in cell proliferation, differentiation, apoptosis, and angiogenesis. AP-1 activity is induced by a complex network of signaling pathways that involves extracellular signals, such as growth factors. The AP-1 protein complex formed from c-Fos and c-Jun binding to the AP-1 response element results in transcriptional activation of genes containing such elements within their promoter.
Low molecular weight molecules have been discovered and developed to modulate various components of these signaling pathways, for example, MAP kinase inhibitors. However, many points of pathway modulation remain untested due to the lack of chemical probes making this signaling locus of general interest.
Using a beta-lactamase reporter-gene under control of the AP-1 response element, a cell-based assay [CellSensor(TM) AP-1-bla ME-180 developed by Invitrogen Corp.] was used to measure EGF-induced signaling. The Tox21 10K library compounds were measured for their ability to positively modulate the action of EC50 EGF on reporter gene activity. Compounds were screened in a 15-pt titration series in 1536-well format. The cytotoxicity of the Tox21 compound library against this cell line was tested in parallel by measuring the intra cellular ATP content in the same wells.
Tox21 Assay Protocol Summary:
2500 cells/5uL in Opti-MEM medium containing 0.5% dialyzed FBS, 0.1 mM NEAA, 1 mM sodium pyruvate and 10 mM HEPES was dispensed into 1536-well black wall/clear bottom plates using a Multidrop dispenser and cells were cultured at 37 degrees Celsius overnight. Next day 23 nL of compounds dissolved in DMSO, positive controls or DMSO were delivered to each well using a pin tool. The plates were incubated at 37 degrees Celsius for 5 hours. 1 uL of LiveBLAzerTM B/G FRET substrate (Solution A+B+C+D) was added to each well using a Flying Reagent Dispenser. After incubated at room temperature for 2.5 hours the plates were measured on an EnVision plate reader at Excitation 405nm, Emission1=460nm and Emission 2=530nm. The %Activity was determined from the ratio of 460nm/530nm.
After the plates were read for Beta-Lactamase assay on Envision; 3 ul Cell Titer Glo (Promega) was added to measure the cytotoxicity and the plates were then incubated at RT in dark for 30 min. The luminescence was read on ViewLux (Perkin Elmer, Shelton, CT) using 6 sec exposure. ViewLux data was expressed as relative luminescence units.
For primary data analysis, raw plate reads for each titration point were first normalized relative to […] EGF control (100%) and DMSO only wells (basal, 0%).
For primary data analysis for viability assay, raw plate reads for each titration point were first normalized Tetra n-octyl ammonium bromide control (-100%) and DMSO (control, 100%).
Take `CC(C)(c1cc(Br)c(OCC(Br)CBr)c(Br)c1)c1cc(Br)c(OCC(Br)CBr)c(Br)c1` (stereo not given): the Potency result was “inactive”.
In the case of `[Cl][Pt-2]([Cl])([Cl])[Cl]`, the Potency result is “inactive”.
Consider `O=C1C(c2[nH]c3ccc(S(=O)(=O)O)cc3c2O)=Nc2ccc(S(=O)(=O)O)cc21`, for which the Potency entry was “inactive”.
Still for that read-out and setting: to `O=C(c1ccc(O)c(O)c1)c1ccc(O)cc1O` belongs “inactive”.
Consider `[Cu+]`, for which the Potency entry is “inactive”.
Same read-out and setting: in the case of `C#Cc1ccc(-c2ccccc2F)cc1` it was “inactive”.
On the same count and under the same terms, to `O=C(O)Cc1ccc2c(c1)C(=O)c1ccccc1CO2` belongs “inactive”.
For `CC(C)Cn1cnc2c(N)nc3ccccc3c21`, the viability change, negative = cytotoxic was 9.4% [at 15.8 µM] (inactive).
`CCc1ccc(Br)cc1`: the Potency result was “inactive”.
Take `CCCC(=O)OC(C)(C)Cc1ccccc1`: the Potency entry was “inactive”.
Turning to `Clc1nnc(Cl)c2ccccc12`, the Potency entry is “inactive”.
Consider `CCCC(=O)OCCc1ccccc1`, for which the Potency result was “inactive”.
Take `NC(=S)NC(N)=S`: the Potency result was “inactive”.
On to `CC(CCc1ccccc1)NCC(O)c1ccc(O)c(C(N)=O)c1` (stereo not given), for which the Potency result is “inactive”.
For the compound `CC(=O)CC(=O)Nc1ccc(S(=O)(=O)O)cc1`, the Potency entry was “inactive”.
Still for that read-out and setting: to `NC(=O)c1cccc([N+](=O)[O-])c1` belongs “inactive”; to `CCCCCCCC/C=C\CCCCCCCCN`, “inactive”; to `CCC(CC)(CC(=O)Nc1cccc(/C=C/c2nc(C3CCC3)cs2)c1)C(=O)O`, “inactive”.
On the same count and under the same terms, in the case of `COC(=O)c1ccccc1C` it was “inactive”; in that of `O=[N+]([O-])c1ccc(F)c(Cl)c1`, “inactive”; in that of `CCC(=O)OC(=O)CC`, “inactive”.
On the same count and under the same terms, in the case of `COc1ccc2c(c1)c(CC(=O)OC/C=C(\C)CC/C=C(\C)CCC=C(C)C)c(C)n2C(=O)c1ccc(Cl)cc1` it was “inactive”; in that of `CC(=O)Oc1cc2c(s1)CCN(C(C(=O)C1CC1)c1ccccc1F)C2` (stereo not given), “inactive”.
In the case of `C/C=C/C=C/COC(=O)C(C)C`, the Potency entry is “inactive”.
The same measure, in the same setting: in the case of `Cc1ccc(N/N=c2\c(=O)cc/c(=N\Nc3ccc(S(=O)(=O)O)cc3)c2=O)c(C)c1` it was “inactive”; in that of `COc1c(C)c2c(c(O)c1C/C=C(\C)CCC(=O)OCCN1CCOCC1)C(=O)OC2`, “inactive”; in that of `Clc1ccnc(Cl)n1`, “inactive”.
On the same count and under the same terms, to `O=S(=O)(O)c1ccccc1/C=C/c1ccc(-c2ccc(/C=C/c3ccccc3S(=O)(=O)O)cc2)cc1` belongs “inactive”; to `Nc1nc2c(ncn2COCCO)c(=O)[nH]1`, “inactive”.
Same read-out and setting: to `C=CCCC(=O)/C=C/C1C(C)=CCCC1(C)C` (stereo not given) belongs “inactive”; to `CCc1cccc(CC)c1NC(=O)CN(CC(=O)O)CC(=O)O`, “inactive”; to `O=C1NC(=O)[C@@H]2CC=CC[C@H]12`, “inactive”.
As for `CC1(C)CCC[C@]2(C)[C@H]3CCO[C@]3(C)CC[C@@H]12`, the Potency entry is “inactive”.
Same read-out and setting: in the case of `O=c1[nH]c2ccccc2n1CCCN1CCN(C(c2ccccc2)c2ccccc2)CC1` it was “inactive”.
In the case of `COc1cc2nc(N3CCN(C(=O)c4ccco4)CC3)nc(N)c2cc1OC`, the viability change, negative = cytotoxic is -7.1% [at 15.8 µM] (inactive).
As for `Cc1ccc(C(C)C)cc2c(C)ccc1-2`, the Potency entry was “inactive”.
For `C[C@@H](O)[C@H](N)C(=O)O`, the viability change, negative = cytotoxic was 3.86% [at 15.8 µM] (inactive).
As for `CC(C(=O)O)c1ccc2c(c1)[nH]c1ccc(Cl)cc12` (stereo not given), the Potency entry is “inactive”.
`CCCNCCC`: the Potency result was “inactive”.
Regarding `O=C(O)c1ccc2cc(C(=O)O)ccc2c1`, the Potency entry was “inactive”.
